Counter-ions that a name gives are not always drawn. Values without a mark were called inactive.
tested on: Plasmodium falciparum NF54/iGP1_RE9H ulg8 stage V gametocytes; experiment: gametocyte viability (luciferase signal relative to DMSO control) (% of DMSO control); higher = less gametocytocidal activity, active = 50 or less; conditions: concentration: 1 µM; exposure time: 72 h
Method: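 Synchronous P. falciparum NF54/iGP1_RE9H ulg8 mature stage V gametocytes (day 12) were exposed to Cayman Epigenetics Screening Library compounds at 10 µM or 1 µM for 72 h at 37 °C. Viability was read as RE9H luciferase bioluminescence, normalised to DMSO plate controls (100%); 50 µM methylene blue was the positive control.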

Compound	gametocyte viability
O=C(O)c1ccc(O)c2ncccc12	90.6
C/C(=N\NC(=O)c1cccc(S(=O)(=O)N2CCOCC2)c1)c1cc(Cl)ccc1O	89.1
CC(C)(C)c1ccc(C(=O)NC(=S)Nc2ccc(N)cc2)cc1 [Tenovin-3]	92.2
O=C(Nc1cccc(Br)c1)c1cccc(S(=O)(=O)N2CCCCCC2)c1	85.8
Nc1cc(F)ccc1NC(=O)c1ccc(CNC(=O)/C=C/c2cccnc2)cc1 [Chidamide]	92.7
Cc1ccc(NC(=O)CCCCCC(=O)Nc2ccccc2N)cc1 [Pimelic Diphenylamide 106]	86.8
COc1ccccc1C(=O)Nc1cc2c(cc1N1CCCC1)n(C)c(=O)n2C	79.5
Nc1ncnc2c1ncn2[C@@H]1O[C@H](C[C@@H](N)CC[C@H](N)C(=O)O)[C@@H](O)[C@H]1O [Sinefungin]	88.5
O=C([C@@H](Cc1cccc(C(F)(F)F)c1)NS(=O)(=O)c1cc(F)c2c(c1)CCNC2)N1CCCC1 [(R)-PFI-2 (hydrochloride)]	85.2
CCCNNC(=O)c1ccc(CNC(=O)/C=C/c2ccccc2)cc1 [HDAC3 Inhibitor]	83.6
CCC(CC)(NC(=O)C(C)C)C(=O)N[C@@H](CCCN=C(N)N)C(=O)NC1(C(=O)NC(c2ccc(F)cc2)c2ccc(F)cc2)CCCC1	82.6
CCCCc1nc2cc(/C=C/C(=O)NO)ccc2n1CCN(CC)CC	76.9
NC(=O)[C@H](CCCN=C(N)CCl)NC(=O)c1ccccc1 [Cl-Amidine (hydrochloride)]	104
O=C(NO)c1cccc(C(=O)NCCc2ccccc2)c1	98.3
O=C(O)c1ccc(CN2CCC(CN[C@@H]3C[C@H]3c3ccccc3)CC2)cc1	86.7
CCCCN(Cc1ccc(C(=O)NO)cc1)C(=O)Nc1ccccc1 [Nexturastat A]	103
Nc1ccn([C@@H]2O[C@H](CO)[C@@H](O)C2(F)F)c(=O)n1 [Gemcitabine]	91.5
Cc1noc(C)c1-c1ccc(-c2nc3cnccn3c2NC(C)(C)C)cc1	84.1
Nc1nc(=S)c2[nH]cnc2[nH]1 [6-Thioguanine]	90.1
N[C@H]1CC[C@H](N[C@@H]2C[C@H]2c2ccccc2)CC1	74.5

same assay, conditions: concentration: 10 µM; exposure time: 72 h

Compound	gametocyte viability
O=C(O)c1ccc(O)c2ncccc12	84.3
C/C(=N\NC(=O)c1cccc(S(=O)(=O)N2CCOCC2)c1)c1cc(Cl)ccc1O	85.8
CC(C)(C)c1ccc(C(=O)NC(=S)Nc2ccc(N)cc2)cc1 [Tenovin-3]	79.2
O=C(Nc1cccc(Br)c1)c1cccc(S(=O)(=O)N2CCCCCC2)c1	69.8
Nc1cc(F)ccc1NC(=O)c1ccc(CNC(=O)/C=C/c2cccnc2)cc1 [Chidamide]	93.4
Cc1ccc(NC(=O)CCCCCC(=O)Nc2ccccc2N)cc1 [Pimelic Diphenylamide 106]	89
COc1ccccc1C(=O)Nc1cc2c(cc1N1CCCC1)n(C)c(=O)n2C	65.1
Nc1ncnc2c1ncn2[C@@H]1O[C@H](C[C@@H](N)CC[C@H](N)C(=O)O)[C@@H](O)[C@H]1O [Sinefungin]	85.6
O=C([C@@H](Cc1cccc(C(F)(F)F)c1)NS(=O)(=O)c1cc(F)c2c(c1)CCNC2)N1CCCC1 [(R)-PFI-2 (hydrochloride)]	77.8
CCCNNC(=O)c1ccc(CNC(=O)/C=C/c2ccccc2)cc1 [HDAC3 Inhibitor]	93.8
CCC(CC)(NC(=O)C(C)C)C(=O)N[C@@H](CCCN=C(N)N)C(=O)NC1(C(=O)NC(c2ccc(F)cc2)c2ccc(F)cc2)CCCC1	82.6
CCCCc1nc2cc(/C=C/C(=O)NO)ccc2n1CCN(CC)CC	62.4
NC(=O)[C@H](CCCN=C(N)CCl)NC(=O)c1ccccc1 [Cl-Amidine (hydrochloride)]	98.5
O=C(NO)c1cccc(C(=O)NCCc2ccccc2)c1	64.6
O=C(O)c1ccc(CN2CCC(CN[C@@H]3C[C@H]3c3ccccc3)CC2)cc1	88.4
CCCCN(Cc1ccc(C(=O)NO)cc1)C(=O)Nc1ccccc1 [Nexturastat A]	67.7
Nc1ccn([C@@H]2O[C@H](CO)[C@@H](O)C2(F)F)c(=O)n1 [Gemcitabine]	85.8
Cc1noc(C)c1-c1ccc(-c2nc3cnccn3c2NC(C)(C)C)cc1	64.8
Nc1nc(=S)c2[nH]cnc2[nH]1 [6-Thioguanine]	94.6
N[C@H]1CC[C@H](N[C@@H]2C[C@H]2c2ccccc2)CC1	70.7

Source: the supplement of paper PMC12297408
